This passage reports growth results from PubChem BioAssay (NCI).

This is part of a sample that, as a whole, favours compounds with a hit. Of some 83,000 tested, about 20% had one in any assay.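 Single-dose data. Exposure time 48 hours. Values below 10 considered active.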 Unmarked numbers belong to inactive results. Calls of active or inactive are those of the source.

The test has as its system HL-60(TB) leukemia. The experiment in a line: NCI-60 one-dose screen, 48 h (100 = growth as untreated, 0 = no growth, -100 = all killed). The following applies: 10 µM unless noted.
As to `O=c1cc(-c2ccc(Cl)cc2)[nH]c2ccccc12`, the growth is 44.3%.
Then `c1ccc(-c2nc(N3CCOCC3)c3c4c(sc3n2)CCCCC4)nc1`, with 79.2%.
As for `CCN(CC)CCNc1ccc(CO)c2oc3cc(Cl)ccc3c(=O)c12`, the figure is 111%; as for `COc1ccc(-c2c(-c3cc4c(c(OC)c3OC)OCO4)noc2N)cc1`, 16.8%.
Then `O=C1NCC(c2cc3ccccc3[nH]c2=O)Nc2ccccc21` (stereo not given), with 95.7%; and `COc1cc(C(=O)/C=C/c2ccc(OCCCCCC[P+](c3ccccc3)(c3ccccc3)c3ccccc3)cc2)cc(OC)c1OC`, with 11.5%.
With `CC(=O)C1=C(C)NC(SCc2nnc(-c3ccc(C)cc3)o2)=NC1c1ccc(F)cc1` (stereo not given), the growth was 80.8%.
Then `C[C@]12CCC(=O)C=C1CC[C@H]1[C@@H]3C[C@@H](O)[C@](O)(C(=O)CO)[C@@]3(C)C[C@H](O)[C@@]12F`, with 98.1%; and `COc1cc2c(cc1OC)C(C)N(S(N)(=O)=O)CC2` (stereo not given), with 72.2%; and `C=CCN1C(=O)/C(=c2\sc3n(c2=O)NC2C(N=3)N(CC)C(=O)N2CC)c2ccccc21` (stereo not given), with -12.6% (active).
Then `CC1=NC(c2ccc(Cl)cc2)C2=C(N1)/C(=C/c1ccc(Cl)cc1)CCC2` (stereo not given), with 85.8%; and `CCC(O)(C(c1ccccc1)c1ccccn1)C(c1ccccc1)c1ccccn1` (stereo not given), with 79%; and `COc1ccc(Cn2cc3c(c2-c2cc(OC)c(OC)c(OC)c2)CCc2cnoc2-3)cc1[N+](=O)[O-]`, with 11%.
Consider `Clc1ccc2c(c1)C[C@H]1C[C@@H](c3cccs3)N2O1`, for which the growth is 107%.
Then `CNC(=O)c1cc(Oc2cccc3nc(Nc4ccc(Oc5ccccc5)cc4)ccc23)ccn1`, with 87.1%.
Then `CCOC(=O)c1c(/N=C2\SC(=O)/C(=C\C(=O)OC)N2NC)sc2c1CCN(C(=O)OCC)C2`, with 108%.
Then `C[C@@H]1N=C(c2ccc3ccccc3n2)Nc2nc3ccccn3c2C1=O`, with 97.6%; and `COc1cc(C(=O)/C=C/c2c(-c3ccc(F)cc3)nc3sc(C)cn23)cc(OC)c1OC`, with -34% (active); and `Nc1ncn([C@@H]2O[C@H](CO)[C@@H](O)[C@H]2O)c(=O)n1`, with -2.84% (active).
As to `CCn1c(=O)n(C)c2c(=O)n(C)c(=O)n(C)c21`, the growth is 101%.
Then `COc1ccc(-c2cc(/C=C3\C(=O)Nc4ccc(Cl)cc43)[nH]n2)cc1`, with 22.6%.
On to `COc1cccc(C2C(C#N)=C(N)Oc3cc(OCCCCCC[P+](c4ccccc4)(c4ccccc4)c4ccccc4)ccc32)c1` (stereo not given), for which the growth is -39.6% (active).
Then `C=C(CNCCc1ccc(O)cc1)[C@@H]1CC[C@]2(COC3CCCCO3)CC[C@]3(C)[C@H](CC[C@@H]4[C@@]5(C)CCC(N)C(C)(C)[C@@H]5CC[C@]43C)[C@@H]12` (stereo not given in full), with -75.6% (active); and `COC(=O)[C@H]1Cc2c([nH]c3ccccc23)[C@H](c2ccc3c(c2)OCO3)N1`, with 98.6%.
As for `Cn1c2c(c(=O)[nH]c1=O)NC1=C(C(=O)c3ccccc31)C1(C=C(O)c3ccccc31)N2` (stereo not given), the growth is 109%.
